From the supplement of paper PMC7366291
Structures can show the parent of a compound that is named as a salt. ± gives the standard deviation.

Each compound was assayed on Danio rerio Tg(wt1b:EGFP) embryo, pronephros (assay: glomerular separation, fold change vs DMSO control; higher = glomeruli further apart (abnormal)). Settings: 25 µM; exposure: 24-48 hpf.
Outline: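 Dechorionated Tg(wt1b:EGFP) zebrafish embryos were treated with 25 μM compound in 0.5% DMSO, in HEPES-buffered E3 with 0.003% PTU, from 24 to 48 hpf at 28.5°C. On maximum projections of dorsal pronephros images, 16 hand-placed reference points in Fiji gave distances and angles, and values more than 2 SD from the feature mean were left out. Results are fold changes over the mean of same-day DMSO-treated embryos.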

| SMILES | glomerular separation |
| --- | --- |
| Cc1ccc(/C(=C\CN2CCCC2)c2ccccn2)cc1 [Triprolidine hydrochloride] | 0.823 ± 0.16 |
| O=C(O)Cc1ccccc1Nc1c(Cl)cccc1Cl [Diclofenac sodium] | 3.78 ± 1.9 |
| CC(C)(C)NCC(O)COc1cccc2c1CC(O)C(O)C2 (centres undefined) [Nadolol] | 0.664 ± 0.2 |
| Cc1cc(-c2ccccc2)nnc1NCCN1CCOCC1 [Minaprine dihydrochloride] | 1.13 ± 0.95 |
| O=C(O)c1cn(-c2ccc(F)cc2)c2cc(N3CCNCC3)c(F)cc2c1=O [Sarafloxacin] | 1.17 ± 0.4 |
| CC[C@]12CCCN3CCc4c(n(c5ccccc45)[C@@](O)(C(=O)OC)C1)[C@@H]32 [Vincamine] | 0.967 ± 0.23 |
| O=C(NCCO[N+](=O)[O-])c1cccnc1 [Nicorandil] | 1.05 ± 0.44 |
| C[C@H](O)C(=O)Nc1c(I)c(C(=O)NC(CO)CO)c(I)c(C(=O)NC(CO)CO)c1I [Iopamidol] | 0.92 ± 0.3 |
| N=C(N)NCCN1CCCCCCC1 [Guanethidine sulfate] | 0.862 ± 0.46 |
| Clc1ccc2nsnc2c1NC1=NCCN1 [Tizanidine hydrochloride] | 1.02 ± 0.43 |
| CC(C)(C#N)c1cc(Cn2cncn2)cc(C(C)(C)C#N)c1 [Anastrozole] | 1.2 ± 0.37 |
| O=C(CCCN1CCN(c2ccccn2)CC1)c1ccc(F)cc1 [Azaperone] | 1.11 ± 0.43 |
| CCCCN(CCCC)CCCOC(=O)c1ccc(N)cc1 [Butacaine] | 0.928 ± 0.47 |
| Cc1ccc(N(CC2=NCCN2)c2cccc(O)c2)cc1 [Phentolamine hydrochloride] | 1.13 ± 0.33 |
| CN1[C@@H]2CC[C@H]1C[C@@H](OC(=O)C(O)c1ccccc1)C2 (mixture of isomers) [Homatropine hydrobromide (R,S)] | 0.957 ± 0.29 |
| CCC1(c2ccccc2)C(=O)NCNC1=O [Primidone] | 0.835 ± 0.33 |
| CCOc1ccccc1OCC1CNCCO1 (centres undefined) [Viloxazine hydrochloride] | 1.35 ± 0.55 |
| C=CCOc1ccccc1OCC(O)CNC(C)C (centres undefined) [Oxprenolol hydrochloride] | 0.751 ± 0.34 |
| OCc1cc(C(O)CNCCCCCCOCCCCc2ccccc2)ccc1O (centres undefined) [Salmeterol] | 5.53 ± 1.4 |
| COc1cc(NS(=O)(=O)c2ccc(N)cc2)nc(OC)n1 [Sulfadimethoxine] | 1.02 ± 0.48 |
| CNCCC(Oc1ccccc1OC)c1ccccc1 (centres undefined) [Nisoxetine hydrochloride] | 0.972 ± 0.43 |
| N=C(N)NS(=O)(=O)c1ccc(N)cc1 [Sulfaguanidine] | 1.04 ± 0.35 |
| Cc1onc(-c2ccccc2)c1C(=O)N[C@@H]1C(=O)N2[C@@H]1SC(C)(C)[C@@H]2C(=O)O [Oxacillin sodium] | 0.779 ± 0.29 |
| CNCCc1ccccn1 [Betahistine mesylate] | 0.815 ± 0.39 |
| Cc1c(O)cccc1C(=O)N[C@@H](CSc1ccccc1)[C@H](O)CN1C[C@H]2CCCC[C@H]2C[C@H]1C(=O)NC(C)(C)C [Nelfinavir mesylate] | 0.563 ± 0.13 |
| Nc1ccc(S(=O)(=O)Nc2nccs2)cc1 [Sulfathiazole] | 0.931 ± 0.36 |
| CCC[C@@H]1C[C@@H](C(=O)N[C@@H]([C@H]2O[C@H](SC)[C@H](O)[C@@H](O)[C@H]2O)[C@H](C)Cl)N(C)C1 [Clindamycin hydrochloride] | 0.862 ± 0.2 |
| CN1Cc2c(N)cccc2C(c2ccccc2)C1 (centres undefined) [Nomifensine maleate] | 0.973 ± 0.34 |
| CC(C)C[C@H](NC(=O)[C@@H](O)[C@H](N)Cc1ccccc1)C(=O)O [Ubenimex] | 1.12 ± 0.52 |
